High-throughput results from PubChem BioAssay.
PfHsp90 yeast 2 – growth inhibition of yeast expressing Plasmodium Hsp90; 0.32% of 310,000 active; S. cerevisiae expressing PfHsp90, BacTiter-Glo ATP, 48 h; yeast lacking PDR1 and PDR3 efflux regulators; inhibition, % at 9.4 µM;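 active = every replicate shows inhibition above about 80%, whatever the replicate mean, limit read from the data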;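 note: 0% = DMSO neutral controls and 100% = 20 µM radicicol positive controls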
V-ATPase pHluor – alters yeast V-ATPase proton transport. S. cerevisiae, pHLuorin cytosolic pH fluorescence. response, % at 10 µM. 0.37% of 350,000 active; in the data active = response mostly above about 7.3%, no sharp cut-off; inactive = mostly below about 5.4%; note: actives read high
SKKanGAS inh – inhibitors of SKKanGAS S. pyogenes growth in kanamycin (SK-promoter or general growth effect); 1.3% of 300,000 active; inhibition, % at 7.5 µM; BacTiter-Glo, 6 h;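 active = mean replicate score, as percent of positive control median, at least 50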;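 note: strain carries kanamycin resistance gene driven by streptokinase promoter and grows in 40 µg/ml kanamycin; loss of luminescence reflects streptokinase promoter inhibition or plain growth inhibition; 0% = median of DMSO wells and 100% = positive control at its reference dose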
TIM10 inh – growth inhibitors of TIM10 yeast strain; S. cerevisiae TIM10 strain growth, BacTiter-Glo luminescence, 24 h; inhibition, % at 10 µM; 1.4% of 330,000 active; AID 463195;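 active = inhibition of 40% or more at the single tested concentration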;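 note: wild-type TIM10 isogenic control strain grown at permissive 25 °C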
tim10-1 inh – tim10-1 yeast growth inhibition; inhibition, % at 20 µM; 2.2% of 330,000 active; S. cerevisiae tim10-1 ts strain growth, BacTiter-Glo, 24 h;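 active = inhibition of at least 40%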;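 note: mutant grown at 25 °C; 0% = DMSO wells with yeast and 100% = wells holding no yeast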
tim23-1 inh – inhibits growth of tim23-1 mutant yeast; S. cerevisiae tim23-1 growth, BacTiter-Glo luminescence, 24 h; inhibition, % at 20 µM; 1.3% of 330,000 active; AID 463212;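 active = growth inhibition of the mutant yeast at or above 50%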;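 note: temperature-sensitive mutant grown at 25 °C; plate controls were DMSO-treated mutant yeast for no effect and medium wells lacking yeast for full effect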
tim10-1 conf – confirmation of tim10-1 mutant yeast growth inhibitors; shares compounds with tim10-1 inh; 56% of 7,400 active; S. cerevisiae tim10-1 ts strain growth, BacTiter-Glo, 24 h; inhibition, % at 20 µM;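 active = inhibition of yeast growth at or above a set limit in either of two repeat tests at 20 µM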;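 note: tim10-1 mutant grown at permissive 25 °C to find synthetic lethal compounds; 0% = DMSO yeast wells and 100% = medium wells without yeast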
Numbers without * were called inactive; / = not tested or not shown. Most compounds without a hit are left out; they make up all but 4.6% or so of the library.

SMILES	PfHsp90 yeast 2	V-ATPase pHluor	SKKanGAS inh	TIM10 inh	tim10-1 inh	tim23-1 inh	tim10-1 conf
CC(C)c1cc(NCC2CCCO2)n2c(nc3ccccc32)c1C#N (stereo not drawn)	37.5	-0.5	12.5	26.2	48.0*	36.7	34.1*
Cc1[nH]n(-c2ccc([N+](=O)[O-])cc2)c(=O)c1C=NCCN1CCN(C(=O)c2cccc(F)c2)CC1	84.3*	0.0	23.9	22.7	41.6*	37.7	47.8*
Cc1sc2ncnc(N3CCN(CCOc4ccc(Cl)cc4)CC3)c2c1C	-9.7	0.4	1.5	27.4	45.2*	31.3	31.6*
NNC(=O)c1ccc(COc2ccc3ccccc3c2)o1	38.4	-0.3	11.1	4.3	41.9*	33.2	13.1
COc1ccc(-c2csc(NC(=O)CSCC(=O)Nc3cc(C)on3)n2)cc1	-3.0	-4.6	/	7.9	0.9	6.8	/
O=S(=O)(N/N=C1/CC(c2ccccc2)Oc2ccccc21)c1ccc(Br)cc1 (stereo not drawn)	/	1.4	35.9	28.7	40.9*	29.3	29.3*
O=Cc1ccc(OCc2cn(CC(=O)c3ccc(O)cc3)nn2)cc1	-35.9	-4.7	/	/	/	/	/
CCc1cc(-c2n[nH]c(=S)n2-c2cccc(C)c2)cs1	-16.8	0.4	-8.5	22.2	42.8*	36.4	29.9*
O=S(=O)(c1ccc(N2CCC(c3ccc(Cl)cc3)=N2)cc1)N(CCO)CCO	-5.3	-4.9	3.7	27.2	55.1*	37.2	48.0*
CNc1ccccc1C(C)(C)c1cc(-c2cccc([N+](=O)[O-])c2)no1	0.7	0.2	19.0	37.1	42.6*	26.8	33.4*
COc1ccc(NS(=O)(=O)c2ccc3oc4ccccc4c3c2)cn1	-23.2	2.3	-5.1	24.3	44.3*	46.1	35.7*
O=C(CCCN1C(=O)c2ccccc2C1=O)Nc1nnc(C2CC2)s1	-4.4	0.6	-0.6	3.0	1.8	-5.9	/
CC(C)C(c1nnnn1C1CCCC1)N1CCCc2ccccc21 (stereo not drawn)	/	-1.5	0.8	24.7	41.1*	39.3	36.6*
Cc1ccc(N(CC(=O)N2CCN(Cc3ccccc3)CC2)S(C)(=O)=O)cc1C	0.2	-0.9	-2.2	2.7	0.6	-3.6	/
CCOC(=O)c1sc2nc(CN3CCN(c4cccc(C(F)(F)F)c4)CC3)[nH]c(=O)c2c1C	0.2	-4.0	-4.4	7.2	8.2	9.1	/
Cc1ccc(C(=O)NCc2ccco2)c(C)c1	5.9	-1.6	-1.2	-9.7	-3.0	8.0	/
O=C(CNC(=O)C1COc2ccccc2O1)N/N=C\c1ccc(Br)cc1 (stereo not drawn)	5.3	-3.5	-3.6	33.0	60.0*	45.9	23.9
Cc1ccc(C2C(C#N)=C(N)Oc3n[nH]c(-c4cccs4)c32)s1 (stereo not drawn)	-1.2	-2.6	-1.0	37.2	45.8*	42.8	30.6
C/C(=N\NC(=S)NCc1ccccc1)c1ccc(Cl)s1	-34.5	0.0	14.7	39.2	41.3*	4.6	32.5*
COc1cccc(C2=CC(=O)CC(C)(C)C2)c1OC	-1.2	2.2	/	4.8	11.6	21.1	/
Cc1ccc2c(nc3s/c(=C\c4ccc(-c5ccccc5C(=O)O)o4)c(=O)n32)c1C	-46.2	7.9	25.5	32.7	46.4*	46.7	18.0
CN(CCCNC(=O)c1ccccc1F)CCCNC(=O)c1ccccc1F	6.8	-1.1	-5.2	-0.6	-15.8	-3.7	/
CN(Cc1nc(-c2ccc(Cl)cc2)no1)C(=O)c1ccc2c(c1)OCO2	/	1.6	-7.7	-29.7	-14.4	-4.5	/
Cc1nc(N2CCC(C)CC2)c2c(C)c(C(=O)Nc3cccc(C(F)(F)F)c3)sc2n1	41.0	-2.6	21.0	26.8	33.7	16.0	/
CCN(CC)C(=O)c1sc(NC(=O)c2cccs2)c(C#N)c1C	21.7	6.6	-8.9	15.7	43.8*	33.2	24.6
SMILES	PfHsp90 yeast 2	V-ATPase pHluor	SKKanGAS inh	TIM10 inh	tim10-1 inh	tim23-1 inh	tim10-1 conf
CN(C)c1ccc(C(=O)n2nnc3ccccc32)cc1	4.9	-9.7	4.3	39.3	24.8	36.7	/
CCc1ccc(NC2=NCC(=O)N2c2ccc3c(c2)OCCO3)cc1	15.0	-3.4	-1.4	-6.8	41.6*	19.0	15.6
Cc1ccc(-c2csc(=S)n2CC(=O)OCC(=O)NCc2ccco2)cc1	/	1.0	-4.1	5.9	40.8*	22.1	19.5
COc1ccc(N2CCN(C(=O)CSc3nnc4n3C(C)(C)Cc3ccccc3-4)CC2)cc1	2.9	3.1	-4.0	17.5	46.0*	37.7	25.1
COCCN(CC(=O)Nc1cccc(C)c1C)C(=O)c1oc2c(Cl)cccc2c1C	-5.3	6.0	/	10.2	-5.3	26.6	/
Cc1cc(C)c(S(=O)(=O)N2CCC(C(=O)NCc3ccncc3)CC2)c(C)c1	-6.6	-0.5	-6.7	16.8	0.2	0.0	/
Clc1ccc(Cn2c(-c3cccnc3Cl)nc3ccccc32)cc1	1.5	13.4	3.2	7.2	42.6*	30.9	26.2
CC(C)C1OC(c2cccc(NC(=O)c3cccs3)c2)OCC1(C)C (stereo not drawn)	-40.3	4.0	12.8	39.3	44.1*	22.6	32.5*
COc1ccc2[nH]c(C(=O)N3CCN(c4ccccc4F)CC3)c(C)c2c1	-61.3	2.7	9.5	19.2	47.2*	44.7	32.9*
COCc1[nH][nH]c(=O)c1/C=N/N1CCOCC1	-1.5	-2.1	2.5	0.5	6.9	-1.0	/
O=C1NC(=S)N/C1=C\c1ccccc1OCc1ccc(C(=O)O)cc1	-0.6	-1.8	6.5	-15.4	1.3	10.1	/
Cc1cc2c(cc1C)C(c1cc(Br)ccc1F)CC(=O)N2 (stereo not drawn)	21.8	-0.5	-0.4	9.0	45.4*	25.0	28.0
CC(OC(=O)CNC(=O)c1ccc2ccccc2c1)C(=O)N(C)C1CCCCC1 (stereo not drawn)	-21.4	-1.7	-1.7	11.7	39.5	22.0	/
O=C(Nc1nnc(C2=COCCO2)o1)c1ccc(S(=O)(=O)N2CCOCC2)cc1	6.3	1.9	-0.6	-1.0	14.5	6.5	/
CCN1C(=O)C(O)(CC(=O)/C=C/C=C/c2ccccc2)c2ccccc21 (stereo not drawn)	/	2.8	-4.3	22.9	34.5	28.3	/
O=C(CN1CCN(S(=O)(=O)c2ccc(Cl)cc2)CC1)N1CCCC1	/	2.4	/	-1.9	-1.7	14.9	/
Cc1ccc(OCc2ccc(C(=O)NN)o2)cc1C	0.0	4.8	1.3	-4.2	17.0	28.2	/
c1ccc(-c2nnn(C34CC5CC(CC(C5)C3)C4)n2)cc1	11.8	-3.1	-0.4	27.4	46.6*	22.2	12.4
CC(C)(Oc1ccc(Cl)cc1)C(=O)NCc1ccncc1	1.6	4.0	-1.8	5.1	13.4	6.2	/
